Unmarked numbers belong to inactive results.
The compounds below were run on TDF (assay: H1.0 immunofluorescence intensity relative to DMSO (% of DMSO); higher = stronger H1.0 induction, active = 120 or more). Conditions: concentration: 10 µM; 24 h.
Method in brief: (§1)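 For HCC1569 and TDF cells, compounds at 10 µM were applied for 24 h at 37 °C in triplicate in 384-well plates. Cells were fixed in 3.7% formaldehyde, stained for H1.0 and with DAPI, and imaged at ×10 over six fields per well. The endpoint, H1.0 nuclear intensity or cell number, is shown as percent of the plate control using the median of replicates. Positional effects were smoothed for HCC1569 only.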
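Note: TDF is a line of transformed human dermal fibroblasts of mesenchymal origin.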

SMILES | H1.0 immunofluorescence intensity
Nc1ccc(S(=O)(=O)Nc2ncccn2)cc1 [Sulfadiazine] | 95.6
CC(F)(F)CN1CCOc2c(nn(-c3ccccc3Cl)c2-c2ccc(Cl)cc2)C1=O | 93.5
C[N+](C)(CCCCCC[N+](C)(C)CCCN1C(=O)c2cccc3cccc(c23)C1=O)CCCN1C(=O)c2cccc3cccc(c23)C1=O.[Br-].[Br-] | 97.2
CC(=O)C1(O)CCC2C3CCC4=CC(=O)CCC4(C)C3CCC21C (stereo not drawn) [17alpha-hydroxyprogesterone] | 99
CCOC(=O)CNC(=O)[C@@H]1CCCN1C(=O)Cc1ccccc1 | 97.4
COc1ccc(C2CC(c3ccccc3)=NN2c2ccc(S(N)(=O)=O)cc2)cc1 (stereo not given) | 91.3
O=C(c1ccc2c(c1)OCCO2)N1CCCCC1 | 96.7
CCCCCCCCCCCC1=C(O)C(=O)C=C(O)C1=O [Embelin] | 97.6
CC#CC1(O)CCC2C3CCC4=CC(=O)CCC4=C3C(c3ccc(N(C)C)cc3)CC21C (stereo not given) [Mifepristone] | 96.8
CCCCCC=CCC(O)C=CC=CC=CC(O)CCCC(=O)O [5(S),12(R)-DIHETE all trans] | 99.7

What follows are compounds tested on HCC1569 (assay: H1.0 immunofluorescence intensity relative to DMSO (% of DMSO); higher = stronger H1.0 induction, active = 140 or more). Conditions: concentration: 10 µM; 24 h.
Method in brief: as §1

SMILES | H1.0 immunofluorescence intensity
Cn1cnc2c(NCc3ccccc3)nc(NCCO)nc21 [Olomoucine] | 94.1
CCCCCC=CCC=CCCCCCCCC(=O)O [Linoleic acid] | 99.3
CCCn1c(=O)c2c(ncn2C)n(CCC)c1=O [1,3-Dipropyl-7-methylxanthine] | 94.8
CS(=O)(=O)O.CSc1ccc2c(c1)C(N1CCN(C)CC1)Cc1ccccc1S2 (stereo not given) [Methiothepin mesylate] | 128
CNCCC(Oc1ccc(C(F)(F)F)cc1)c1ccccc1 (stereo not given) [Fluoxetine] | 135
CC(N)(COP(=O)(O)O)C(=O)O (stereo not given) [2-methyl-O-phosphonoserine] | 102
CC1=C(C(=O)O)N2C(=O)C(NC(=O)C(N)C3=CCC=CC3)C2SC1 (stereo not given) [Cephradine] | 88.5
CN(C)c1nc(N(C)C)nc(N(C)C)n1 [Altretamine] | 113
C=C(CC)C(=O)c1ccc(OCC(=O)O)c(Cl)c1Cl [Ethacrynic Acid] | 100
Cl.Cl.NCCC(=O)NCCc1cnc[nH]1 [Carcinine dihydrochloride] | 88.5
CN(Cc1cnc2nc(N)nc(N)c2n1)c1ccc(C(=O)NC(CCC(=O)O)C(=O)O)cc1 (stereo not given) [Methotrexate] | 87
CSc1nc2ccc3nc(NC(=O)C(c4ccccc4)c4ccccc4)sc3c2s1 | 94
COc1ccccc1N1CCN(CCCNc2cc(=O)n(C)c(=O)n2C)CC1.Cl [Urapidil hydrochloride] | 103
CCOC(=O)OC(C)OC1=C(C(=O)Nc2ccccn2)N(C)S(=O)(=O)c2ccccc21 (stereo not given) [Ampiroxicam] | 116
CC1Cc2ccccc2N1NC(=O)c1ccc(Cl)c(S(N)(=O)=O)c1 (stereo not given) [Indapamide] | 112
CCCC(=O)Oc1ccc2[nH]c(C(=O)c3cc4ccccc4[nH]3)cc2c1 [PDGF Receptor Tyrosine Kinase Inhibitor II] | 165 (active)
COc1cc2ncnc(Nc3ccc(Cl)cc3F)c2cc1OC.Cl | 141 (active)
O=C(NCCCN1CCOCC1)c1cnn2c(-c3ccccc3)cc(-c3ccccc3)nc12 | 119
CCC=CCC=CCC=CCC=CCC=CCCCC(=O)O | 96.4
CN1CCN(C2Cc3ccccc3Sc3ccc(Cl)cc32)CC1.O=C(O)C=CC(=O)O (stereo not given) | 145 (active)

SMILES | H1.0 immunofluorescence intensity
N=C(N)c1ccc(OCCCCCOc2ccc(C(=N)N)cc2)cc1 [Pentamidine] | 113
COc1ccc(-c2cc3c(C)nc(N)nc3n(C3CCC(OCCO)CC3)c2=O)cn1 (stereo not given) | 191 (active)
CN(C)CC(C)(C)CNc1nn2c(-c3ccccc3)nnc2cc1C1CCC1 | 92.2
S=C(NCc1ccc2c(c1)OCO2)N1CCN(c2ncnc3c2oc2ccccc23)CC1 | 132
CC1=C(C)C(=O)C(CCCCC#CCCCC#CCO)=C(C)C1=O | 103
O=C1c2ccccc2-c2n[nH]c3cccc1c23 [JNK Inhibitor II] | 144 (active)
COc1cc2ccc(=O)oc2cc1O [Scopoletin] | 88.9
CC(=O)NC(CSCC=C(C)CCC=C(C)C)C(=O)O (stereo not given) | 103
COc1ccc(CC(N)C(=O)NC2C(CO)OC(n3cnc4c(N(C)C)ncnc43)C2O)cc1 (stereo not given) [Puromycin] | 90.9
CCN1CCN(C(=O)NC(C(=O)NC2C(=O)N3C(C(=O)O)=C(CSc4nnnn4C)CSC23)c2ccc(O)cc2)C(=O)C1=O (stereo not given) [Cefoperazone acid] | 102
Nc1ccc(S(=O)(=O)Nc2ncccn2)cc1 [Sulfadiazine] | 96.7
CC(F)(F)CN1CCOc2c(nn(-c3ccccc3Cl)c2-c2ccc(Cl)cc2)C1=O | 88.3
C[N+](C)(CCCCCC[N+](C)(C)CCCN1C(=O)c2cccc3cccc(c23)C1=O)CCCN1C(=O)c2cccc3cccc(c23)C1=O.[Br-].[Br-] | 108
CC(=O)C1(O)CCC2C3CCC4=CC(=O)CCC4(C)C3CCC21C (stereo not drawn) [17alpha-hydroxyprogesterone] | 99.8
CCOC(=O)CNC(=O)[C@@H]1CCCN1C(=O)Cc1ccccc1 | 87.1
COc1ccc(C2CC(c3ccccc3)=NN2c2ccc(S(N)(=O)=O)cc2)cc1 (stereo not given) | 114
O=C(c1ccc2c(c1)OCCO2)N1CCCCC1 | 107
CCCCCCCCCCCC1=C(O)C(=O)C=C(O)C1=O [Embelin] | 87.3
CC#CC1(O)CCC2C3CCC4=CC(=O)CCC4=C3C(c3ccc(N(C)C)cc3)CC21C (stereo not given) [Mifepristone] | 102
CCCCCC=CCC(O)C=CC=CC=CC(O)CCCC(=O)O [5(S),12(R)-DIHETE all trans] | 101

From the supplement of paper PMC7156485
